This is an account of results in PubChem BioAssay.

Inconclusive results are not listed. Active and inactive are the calls of the source.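 The calls were made as follows, unless noted: active = RAM network inhibition above 8.4% in each of two replicates, 3 SD over the compound average; inconclusive = above 8.4% inhibition in only one replicate; inactive = 8.4% inhibition or less in each replicate.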

The nature of assay [1]: reduced viability of SK-BR-3 breast cancer cells – cell-based, 24 h, human, pilot screen (AID 572;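 active = viability at or below 10% of carrier control in both of two separate runs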;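 also: compound exposure lasted between 18 and 24 h rather than exactly 24 h; 100% = carrier-treated control wells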). The settings on record: SK-BR-3 viability, CellTiter-Glo luminescence, at 10 µM, stronger effect = lower value. (In general: Cellular ATP, detected with luciferase, serves as a proxy for viable cell number.)
Assay [2] can be described thus: HUVEC growth inhibition – cell-based, human, primary screen (AID 575;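 active = viability at or below 30% in both replicate assays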;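 also: 100% = median of untreated cell wells with 0.1% DMSO on each plate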). As to conditions: HUVEC proliferation, CellTiter-Glo luminescence, 72 h; at 10 µM; stronger effect = lower value.
A short description of assay [3]: H69AR cell proliferation blockers – human, duplicate replicates, primary screen (AID 580;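 active = viability at or under a set limit in both replicates, limit being median viability minus 3 SD, cut at about 48% in these data, passing the limit was not always enough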;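 also: 100% = mean luminescence of untreated wells and 0% = no signal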). As to conditions: H69AR lung tumor cells viability, ATP luminescence, 72 h; at 10 µM; stronger effect = lower value.
Assay [4] can be described thus: MRP1 drug-resistance reversers in H69AR cells – cell-based, doxorubicin co-treatment, pilot screen (AID 601;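 active = viability loss from added drug above about 55%, and viability with drug at most 40%, in both replicates, limit read from the data, passing the limit was not always enough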). The settings on record: CellTiter-Glo, 72 h, at 10 µM; for differential viability (reversal): stronger effect = higher value.
Assay [5] is described as follows: yeast transport mutant growth inhibition pilot in 384-well plates, post-Golgi transport modulator project (AID 636; in the data active = inhibition above about 31%). The settings on record: absorbance 615 nm, about 18 h, stronger effect = higher value.
Assay [6] can be described thus: growth suppression of yeast trafficking mutant, preliminary HTS, modulators of trafficking downstream of Golgi apparatus project, 1536-format plate, OD 615 nm (AID 637; in the data active = inhibition above about 30%). The settings on record: yeast transport mutant growth, absorbance 615 nm, 18 h; stronger effect = higher value.
A short description of assay [7]: S. cerevisiae growth inhibition in permissive medium (OD615), pilot counter-assay for S. cerevisiae lifespan shortening project, permissive growth control (AID 705;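 active = growth inhibition above 25% in both replicates, a cutoff set 3 SD above the mean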). As to conditions: OD615, 24 h, at 10 µM, stronger effect = higher value.
Assay [8] in a line: S. cerevisiae growth inhibition in restrictive medium, OD615, pilot screen, restrictive growth control, yeast lifespan reduction project (AID 706;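 active = growth inhibition above a set limit, 3 SD over mean compound inhibition, in both replicates, cut at about 43% in these data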;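 also: modified DeaD lifespan yeast strain shifted to restrictive glucose medium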). As to conditions: OD615, 48 h, at 10 µM, stronger effect = higher value.
Assay [9] can be described thus: doxorubicin toxicity protection in MRP-1 cells – H69AR cells, CellTiter-Glo, duplicate, MRP-1 activator project, pilot screen (AID 807;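 active = viability increase at or above a cutoff of the median across tested compounds plus 3 SD, cut at about 8.5% in these data, passing the limit was not always enough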;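 also: compound pretreatment 18-22 h then 72 h combined with doxorubicin; 0% = doxorubicin alone and 100% = vehicle without doxorubicin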). The settings on record: H69AR viability with doxorubicin, CellTiter-Glo luminescence; at 10 µM; stronger effect = higher value.
Assay [10] in a line: viability of HCT116 without oncogenic beta-catenin – human colon tumor cells, pilot screen (AID 823;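 active = cell viability at or below a set limit in both duplicate runs, the limit being the all-compound median minus 4 SD, cut at about 23% in these data, passing the limit was not always enough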;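 also: 0% = wells killed by 20 µM Hyamine and 100% = untreated DMSO cell wells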). As to conditions: HCT116 beta-catenin knockout viability, CellTiter-Glo, 60 h; at 10 µM; stronger effect = lower value.
A short description of assay [11]: viability of PTEN-null HCT116 cells – cell-based, HCT116 clonal line, CellTiter-Glo, pilot screen (AID 824;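 active = viability at or below 27.92% in each of two runs, the all-compound median minus 4 SD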;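 also: 0% = 20 µM Hyamine control and 100% = vehicle cell control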). The settings on record: HCT116 PTEN-deleted viability, 60 h, at 10 µM, stronger effect = lower value.
Assay [12] can be described thus: RAM pathway blockade in budding yeast – dse1pr::URA3 reporter, 5-FOA selection, pilot screen (AID 869;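 active = inhibition over a set limit, the all-compound mean plus 3 SD, in both replicate runs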;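 also: 0% = DMSO wells with no growth and 100% = 10 µM 1-NA-PP1 with full growth; RAM network block rescues cells from 5-FOA so hits raise OD615 growth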). The settings on record: S. cerevisiae dse1pr::URA3 5-FOA growth, OD615, 2 d; at 10 µM; stronger effect = higher value; strain carries analog-sensitive mutant Cbk1 kinase.
The nature of assay [13]: RAM signaling pathway blockade in yeast – S. cerevisiae, Pdr1DBD-CYC8 efflux-inhibited sensitized strain, primary screen (AID 1298).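 Also: 0% = DMSO untreated cells without growth and 100% = 10 µM 1-NA-PP1 full growth; higher means more yeast growth rescued from 5-FOA killing.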 As to conditions: S. cerevisiae cbk1-as DSE1-URA3 strain, 5-FOA growth OD615, 2 d; at 50 µM; stronger effect = higher value.
Setting [14] is: H69AR cells + 2 uM doxorubicin, measured here: viability with 2 uM doxorubicin, stronger effect = lower value.
Setting [15] is: H69AR cells, compound alone cytotoxicity.

A word on the viability: it is a read-out of living cells in per cent, often relative to untreated cells. A word on the inhibition: it is the drop in the measured response relative to a control, in per cent.

On to `CCOc1ccc(NS(=O)(=O)c2cc(Cl)ccc2OC)cc1`, for which the viability was 102% (inactive) in assay [1]; 91% (inactive) in assay [2]; 70.8% (inactive) in assay [3]; 92.9% in [4] (setting [14]); 70.8% in assay [4] (setting [15]); 75.1% (inactive) in [10]. In addition, the viability in assay [11] is 76.2% (inactive). Further, the differential viability (reversal) in [4] (H69AR cells + 2 uM doxorubicin) is -22.1% (inactive). In addition, the inhibition in assay [5] is -6.93% (inactive); in [6], -5.09% (inactive); in assay [12] it was 0.335% (inactive). For the same compound, the growth inhibition in [7] was -10.7% (inactive); in assay [8], -13.3% (inactive). The viability increase in assay [9] is -2.64% (inactive). Further, the RAM network inhibition in assay [13] is 0.17% (inactive).
Take `Cc1cc(C)n2c(SCC(=O)Nc3cc(C)on3)nnc2n1`: the viability in assay [1] was 91.5% (inactive); in [2] it was 104% (inactive); in assay [3], 101% (inactive); in assay [4] (setting [14]), 79.2%; in [4] (setting [15]), 101%; in [10], 102% (inactive). The viability in [11] is 97.2% (inactive). In addition, the differential viability (reversal) in assay [4] (H69AR cells + 2 uM doxorubicin) was 21.3% (inactive). The inhibition in assay [5] was -4.19% (inactive); in assay [6], 5.71% (inactive); in assay [12], 1.88% (inactive). Moreover, the results for the growth inhibition in [7] and in assay [8] were -7.78% (inactive) and -16.6% (inactive), respectively. Further, the viability increase in [9] is 1.73% (inactive). The RAM network inhibition in assay [13] was 3.63% (inactive).
As for `CCn1c(C(C#N)/C(=N\S(=O)(=O)c2cccs2)c2ccccc2)nc2ccccc21` (stereo not given), the viability is 112% (inactive) in assay [1]; 96.2% (inactive) in [2]; 81.7% (inactive) in assay [3]; 94.3% in [4] (setting [14]); 81.7% in [4] (setting [15]); 87.4% (inactive) in [10]. The viability in assay [11] was 90.2% (inactive). For the same compound, in assay [4] (H69AR cells + 2 uM doxorubicin), the differential viability (reversal) is -12.6% (inactive). The inhibition is 0.26% (inactive) in assay [5], -1.15% (inactive) in assay [6] and 1.55% (inactive) in assay [12]. Moreover, the growth inhibition is -26.8% (inactive) in assay [7] and -15% (inactive) in assay [8]. Further, in [9], the viability increase was -3.19% (inactive). Also, in assay [13], the RAM network inhibition was 5.16% (inactive).
Take `CC(C)C(CO)NC(=O)CC(=O)NC(CO)C(C)C` (stereo not given): the viability in [1] was 93% (inactive); in assay [2] it was 101% (inactive); in assay [3], 103% (inactive); in assay [4] (setting [14]) it was 81.4%; in [4] (setting [15]), 103%; in assay [10] it was 105% (inactive). In addition, in assay [11], the viability was 97.3% (inactive). Besides, the differential viability (reversal) in assay [4] (H69AR cells + 2 uM doxorubicin) is 21.4% (inactive). Moreover, the inhibition in [5] is -4.8% (inactive); in assay [6], -0.91% (inactive); in assay [12], 2.15% (inactive). The growth inhibition in assay [7] is -4.75% (inactive); in assay [8] it was -1.44% (inactive). In addition, the viability increase in assay [9] is -0.9% (inactive). Moreover, the RAM network inhibition in assay [13] was 6.33% (inactive).
Regarding `O=C(O)CC(C(=O)Nc1cccc(C(F)(F)F)c1)C1CCCO1` (stereo not given), the viability in [1] is 76% (inactive); in assay [2], 108% (inactive); in [3], 97.6% (inactive); in assay [4] (setting [14]), 94.3%; in [4] (setting [15]), 97.6%; in assay [10], 104% (inactive). Moreover, the viability in assay [11] is 100% (inactive). Besides, in [4] (H69AR cells + 2 uM doxorubicin), the differential viability (reversal) is 3.26% (inactive). Further, the inhibition in [5] was -3.33% (inactive); in assay [6] it was -8% (inactive); in [12], -0.115% (inactive). The growth inhibition is -10.5% (inactive) in [7] and -6.54% (inactive) in [8]. Moreover, in [9], the viability increase is 1.01% (inactive). In addition, in assay [13], the RAM network inhibition is 2.56% (inactive).
With `Cc1cc(NC(=O)CSc2nc3c(c(-c4cccnc4)c2C#N)CCC3)no1`, the viability in [1] is 65% (inactive); in assay [2], 111% (inactive); in assay [3], 90.9% (inactive); in [4] (setting [14]) it was 84.3%; in assay [4] (setting [15]) it was 90.9%; in assay [10], 101% (inactive). In addition, the viability in assay [11] was 98.5% (inactive). Moreover, the differential viability (reversal) in [4] (H69AR cells + 2 uM doxorubicin) is 6.63% (inactive). The figures for the inhibition in [5], in assay [6] and in [12] were -5.6% (inactive), -3.09% (inactive) and 1.75% (inactive), respectively. The growth inhibition in assay [7] was 2.25% (inactive); in [8], 1.02% (inactive). Moreover, the viability increase in assay [9] is 0.51% (inactive). Further, the RAM network inhibition in [13] was 5.05% (inactive).
On to `CCOC(=O)N1CCN(C(=O)c2cnn(-c3ccccc3)c2NC(=O)c2ccccc2F)CC1`, for which the viability is 102% (inactive) in [1]; 98.8% (inactive) in assay [2]; 92% (inactive) in assay [3]; 80% in assay [4] (setting [14]); 92% in assay [4] (setting [15]); 99.4% (inactive) in assay [10]. In addition, the viability in [11] is 102% (inactive). In assay [4] (H69AR cells + 2 uM doxorubicin), the differential viability (reversal) is 12% (inactive). Also, the inhibition in [5] is -4% (inactive); in assay [6], -0.73% (inactive); in assay [12], -0.065% (inactive). Besides, the growth inhibition in [7] is 0.625% (inactive); in assay [8], -2.95% (inactive). The viability increase in assay [9] is -1.55% (inactive). Further, the RAM network inhibition in assay [13] was 1.56% (inactive).
On to `Cc1ccc(C)n1-c1ccc(N2CCOCC2)cc1`, for which the viability in assay [1] is 104% (inactive); in assay [2], 86.4% (inactive); in assay [3], 77.9% (inactive); in [4] (setting [14]), 93.4%; in assay [4] (setting [15]), 77.9%; in assay [10], 8.5% (active). In addition, the viability in [11] is 8.6% (active). For the same compound, the differential viability (reversal) in assay [4] (H69AR cells + 2 uM doxorubicin) is -15.4% (inactive). Moreover, the inhibition in assay [5] was -6.35% (inactive); in [6], -3.33% (inactive); in [12], 3.15% (inactive). Besides, the growth inhibition in assay [7] was -10.4% (inactive); in assay [8], -9.78% (inactive). Further, the viability increase in assay [9] was -7.18% (inactive). The RAM network inhibition in assay [13] is 7.34% (inactive).
For the compound `COc1cccc(C2C(C(=O)c3cccs3)=C(O)C(=O)N2CCCn2ccnc2)c1OC` (stereo not given), the viability in assay [1] is 130% (inactive); in [2] it was 102% (inactive); in assay [3] it was 109% (inactive); in assay [4] (setting [14]), 88.3%; in [4] (setting [15]), 109%; in assay [10] it was 89.1% (inactive). Besides, the viability in [11] was 89.5% (inactive). Also, the differential viability (reversal) in assay [4] (H69AR cells + 2 uM doxorubicin) was 20.9% (inactive). Further, the values for the inhibition in assay [5], in assay [6] and in assay [12] were -7.47% (inactive), 3.09% (inactive) and 0.145% (inactive), respectively. For the same compound, the figures for the growth inhibition in [7] and in [8] were -6.37% (inactive) and 1.34% (inactive), respectively. Besides, in [9], the viability increase was -1.56% (inactive). Also, the RAM network inhibition in assay [13] is 0.92% (inactive).
`C(=N\n1cnnc1)/c1cccc(OCCOc2ccccc2)c1`: the viability in [1] is 76% (inactive); in [2] it was 96.2% (inactive); in [3] it was 94.6% (inactive); in [4] (setting [14]), 90.5%; in [4] (setting [15]) it was 94.6%; in assay [10], 89% (inactive). The viability in [11] was 94.9% (inactive). For the same compound, in assay [4] (H69AR cells + 2 uM doxorubicin), the differential viability (reversal) is 4.15% (inactive). Moreover, the results for the inhibition in assay [5], in assay [6] and in [12] were -4.53% (inactive), 2% (inactive) and 1.81% (inactive), respectively. Also, the growth inhibition in [7] was -7.18% (inactive); in [8], 13.9% (inactive). For the same compound, in assay [9], the viability increase was 0.62% (inactive). Moreover, the RAM network inhibition in [13] is 0.17% (inactive).
Take `Cc1cc(=O)oc2cc(OCC#N)ccc12`: the viability is 112% (inactive) in assay [1]; 92.1% (inactive) in assay [2]; 99.4% (inactive) in [3]; 93.3% in [4] (setting [14]); 99.4% in [4] (setting [15]); 106% (inactive) in assay [10]. Moreover, the viability in [11] was 96.1% (inactive). In addition, the differential viability (reversal) in [4] (H69AR cells + 2 uM doxorubicin) is 6.12% (inactive). The results for the inhibition in [5], in [6] and in assay [12] were -5.07% (inactive), 1.33% (inactive) and 0.155% (inactive), respectively. Moreover, the growth inhibition was -4.47% (inactive) in assay [7] and -4.6% (inactive) in assay [8]. Moreover, the viability increase in assay [9] was 1.11% (inactive). For the same compound, the RAM network inhibition in assay [13] is 3.55% (inactive).
